About 3,300 (8.5%) of roughly 39,000 compounds were called active. The full list was thinned out, with actives kept by preference.
Tested on: HepG2
Experiment: cytotoxicity call (relative viability < 0.9)
Conditions: 10 µM

| SMILES | cytotoxicity call |
| --- | --- |
| Nc1ncnc2c1ncn2[C@H]1O[C@@H](CO)[C@H](O)[C@@H]1O | inactive |
| C[C@H]1CN([C@@H](C)CO)C(=O)Cc2cc(NC(=O)Nc3ccc(C(F)(F)F)cc3)ccc2O[C@@H]1CN(C)Cc1ccccc1 | inactive |
| Cc1ccc(S(=O)(=O)Nc2ccc3c(c2)CC(=O)N([C@@H](C)CO)C[C@@H](C)[C@H](CN(C)S(C)(=O)=O)O3)cc1 | inactive |
| C[C@@H]1CCCCO[C@H](CN(C)Cc2ccc3c(c2)OCO3)[C@H](C)CN([C@@H](C)CO)C(=O)c2cc(NC(=O)Nc3cccc4ccccc34)ccc2O1 | active |
| C[C@H](CO)N1C[C@H](C)[C@@H](CN(C)C(=O)CCC(F)(F)F)OCCCC[C@H](C)Oc2ccc(NC(=O)c3ccccc3)cc2C1=O | inactive |
| Cc1cc(-c2ccccc2)oc2cc3ccccc3c1-2 | inactive |
| CCS(=O)(=O)N1C[C@]2(C1)CN([C@H](CO)c1c2c2ccc(cc2n1C)OC)S(=O)(=O)c1ccccc1 | inactive |
| C[C@H]1CN([C@@H](C)CO)C(=O)c2cc(C#CCN(C)C)cnc2O[C@H]1CN(C)C(=O)c1ccc2c(c1)OCO2 | inactive |
| C[C@H](CO)N1C[C@H](C)[C@H](CN(C)S(C)(=O)=O)Oc2ncc(C#Cc3cccnc3)cc2C1=O | inactive |
| C[C@@H]1CN([C@@H](C)CO)C(=O)c2cc(NC(=O)NC3CCCCC3)ccc2O[C@@H]1CN(C)Cc1ccc(-c2ccccc2)cc1 | active |
| CCOC(=O)c1c(C)c(Cl)c(O)c(Cl)c1O | inactive |
| CNCc1cnc(NC)nc1 | inactive |
| COc1ccc(S(=O)(=O)Nc2ccc3c(c2)C(=O)N([C@@H](C)CO)C[C@@H](C)[C@@H](CN(C)C(=O)Nc2ccc(C(F)(F)F)cc2)OCCCC[C@H](C)O3)cc1 | inactive |
| C[C@@H]1CN([C@H](C)CO)C(=O)Cc2cc(NS(=O)(=O)c3ccc(Cl)cc3)ccc2O[C@@H]1CN(C)Cc1ccc(Oc2ccccc2)cc1 | active |
| Cc1ccc(-c2ccc3c(c2)O[C@H](CN(C)C(=O)Nc2ccc(C(F)(F)F)cc2)[C@H](C)CN([C@@H](C)CO)S3(=O)=O)cc1 | inactive |
| C[C@@H]1CN([C@H](C)CO)C(=O)Cc2cc(NC(=O)Nc3ccc4c(c3)OCO4)ccc2O[C@@H]1CN(C)Cc1ccc(C(=O)Nc2ccccc2N)cc1 | active |
| COc1ccc(NC(=O)O[C@H]2[C@H](OC(=O)Nc3ccccc3-c3ccccc3)[C@@H](OC(=O)Nc3ccccc3-c3ccccc3)[C@@H](OC)O[C@@H]2COC(=O)NCCCCCC(=O)NO)cc1 | inactive |
| COc1ccc(S(=O)(=O)N(C)C[C@@H]2OCc3cnnn3CCCC(=O)N([C@H](C)CO)C[C@@H]2C)cc1 | inactive |
| C[C@@H]1CN([C@H](C)CO)C(=O)c2cc(NC(=O)Cc3ccccc3)ccc2O[C@H]1CN(C)Cc1ccc(C(F)(F)F)cc1 | inactive |
| O=C(C[C@H]1C[C@@H]2c3cc(NC(=O)c4ccc5c(c4)OCO5)ccc3O[C@@H]2[C@H](CO)O1)NCc1ccc(Oc2ccccc2)cc1 | inactive |
| C[C@@H]1CN([C@@H](C)CO)C(=O)Cc2cc(NS(=O)(=O)c3ccc(F)cc3)ccc2O[C@@H]1CN(C)S(=O)(=O)c1ccc(F)cc1 | inactive |
| OCCN1CCN(CCCN2c3ccccc3Sc3ccc(Cl)cc32)CC1 | active |
| C[C@H]1CN([C@@H](C)CO)C(=O)Cc2cc(NS(=O)(=O)c3ccc(Cl)cc3)ccc2O[C@H]1CN(C)Cc1ccc(C(F)(F)F)cc1 | active |
| O=C(C[C@@H]1CC[C@@H]2[C@H](COC[C@H](O)CN2S(=O)(=O)c2ccc(F)cc2)O1)NCc1ccc(Cl)c(Cl)c1 | inactive |

| SMILES | cytotoxicity call |
| --- | --- |
| C[C@H](CO)N1C[C@H](C)[C@H](CN(C)Cc2ccc(C(F)(F)F)cc2)Oc2c(NC(=O)c3ccc(-c4nccs4)cc3)cccc2C1=O | inactive |
| C[C@H](CO)N1C[C@H](C)[C@H](CN(C)Cc2ccc(C(=O)O)cc2)OCCCC[C@H](C)Oc2ccc(NC(=O)NC3CCCCC3)cc2C1=O | inactive |
| COc1ccc(S(=O)(=O)N(C)C[C@H]2OCCCC[C@H](C)Oc3ccc(NC(=O)Nc4ccc(C(F)(F)F)cc4)cc3C(=O)N([C@H](C)CO)C[C@H]2C)cc1 | inactive |
| COc1ccc(-c2cc(=O)c3c(O)c(OC)c(O[C@H]4O[C@H](CO[C@@H]5O[C@@H](C)[C@H](O)[C@@H](O)[C@H]5O)[C@@H](O)[C@H](O)[C@H]4O)cc3o2)cc1 | inactive |
| Cc1cn([C@H]2C[C@H](O)[C@@H](CO)O2)c(=O)[nH]c1=O | inactive |
| COc1ccc(CN(C)C[C@@H]2Oc3ccc(NC(=O)Nc4ccc(C(F)(F)F)cc4)cc3C(=O)N([C@H](C)CO)C[C@@H]2C)cc1 | active |
| CN1C(=O)c2cc(NC(=O)Cc3cccs3)ccc2OC[C@@H]2O[C@@H](CC(=O)NCCc3ccncc3)CC[C@@H]21 | inactive |
| C[C@@H]1CN([C@H](C)CO)C(=O)c2cc(NC(=O)Nc3ccc(F)cc3)ccc2O[C@@H]1CN(C)Cc1ccc(-c2ccccc2)cc1 | active |
| O=C(/C=C/c1ccc(O)c(O)c1)O[C@@H]1C[C@@](O)(C(=O)O)C[C@@H](O)[C@@H]1O | active |
| O=C(CNCCO)Nc1ccc(F)c(Cl)c1 | inactive |
| C[C@@H]1CN([C@H](C)CO)C(=O)CCCn2cc(nn2)CO[C@H]1CN(C)S(=O)(=O)c1ccc2c(c1)OCCCO2 | inactive |
| C[C@H](CO)N1C[C@H](C)[C@H](CN(C)CC2CC2)OCCCC[C@H](C)Oc2ccc(NC(=O)CCC(F)(F)F)cc2C1=O | inactive |
| C[C@@H]1CCCCO[C@@H](CN(C)S(=O)(=O)c2cccs2)[C@@H](C)CN([C@H](C)CO)C(=O)c2cc(NC(=O)c3ccccc3)ccc2O1 | inactive |
| C[C@H](CO)N1C[C@H](C)[C@@H](CN(C)Cc2ccc(-c3ccccc3)cc2)Oc2c(NC(=O)C3CCOCC3)cccc2C1=O | inactive |
| COc1ccc(S(=O)(=O)N(C)C[C@@H]2OCCCC[C@H](C)Oc3ccc(NC(=O)NC4CCCCC4)cc3C(=O)N([C@H](C)CO)C[C@@H]2C)cc1 | inactive |
| CO[C@H]1CN(C)C(=O)c2cc(NC(=O)NC3CCCCC3)ccc2OC[C@@H](C)N(CCc2ccccc2)C[C@@H]1C | inactive |
| COc1ccc(S(=O)(=O)N(C)C[C@@H]2Oc3c(NC(=O)c4ccncc4)cccc3C(=O)N([C@@H](C)CO)C[C@H]2C)cc1 | inactive |
| CC(=O)N1CCC[C@H](C(=O)O)C1 | inactive |
| C[C@H](CO)N1C[C@H](C)[C@H](CN(C)Cc2ccc3c(c2)OCO3)OCCCC[C@H](C)Oc2ccc(NS(=O)(=O)c3ccccc3)cc2C1=O | inactive |
| C[C@H]1CN([C@@H](C)CO)C(=O)c2cccc(NC(=O)Nc3ccccc3)c2O[C@@H]1CN(C)Cc1ccc(C(=O)Nc2ccccc2N)cc1 | inactive |
| C[C@@H]1CN([C@H](C)CO)C(=O)c2cc(NS(C)(=O)=O)ccc2O[C@@H](C)CCCCO[C@@H]1CN(C)C(=O)c1ccncc1 | inactive |
| C[C@@H]1CCCCO[C@H](CN(C)C(=O)Nc2ccccc2)[C@H](C)CN([C@@H](C)CO)C(=O)c2cc(NS(=O)(=O)c3ccc(F)cc3)ccc2O1 | inactive |
| C[C@@H]1CCCCO[C@H](CN(C)CC2CCCCC2)[C@H](C)CN([C@H](C)CO)C(=O)c2cc(NS(=O)(=O)c3ccc(Cl)cc3)ccc2O1 | inactive |
| C[C@@H]1CN([C@H](C)CO)C(=O)Cc2cc(NC(=O)Nc3ccc(C(F)(F)F)cc3)ccc2O[C@@H]1CN(C)Cc1ccc(-c2ccccc2)cc1 | active |

| SMILES | cytotoxicity call |
| --- | --- |
| C[C@H]1CN([C@@H](C)CO)C(=O)c2cccc(NC(=O)c3ccncc3)c2O[C@@H]1CN(C)Cc1ccc(C(=O)O)cc1 | inactive |
| Cc1ccc(S(=O)(=O)N(C)C[C@@H]2OCCCC[C@@H](C)Oc3ccc(NC(=O)Nc4ccc(F)cc4)cc3C(=O)N([C@@H](C)CO)C[C@@H]2C)cc1 | inactive |
| O=C(C[C@@H]1C[C@@H]2c3cc(NC(=O)c4ccc5c(c4)OCO5)ccc3O[C@@H]2[C@@H](CO)O1)NCc1ccc(Oc2ccccc2)cc1 | inactive |
| CN1C(=O)c2cc(NS(=O)(=O)c3cccc(F)c3)ccc2OC[C@H]2O[C@H](CC(=O)NCCN3CCCCC3)CC[C@H]21 | inactive |
| Cc1noc(C)c1S(=O)(=O)N(C)C[C@H]1Oc2ccc(NS(=O)(=O)c3ccc(Cl)cc3)cc2CC(=O)N([C@H](C)CO)C[C@H]1C | inactive |
| O=C1c2ccccc2[C@@]2(Cc3ccccc3N(C3CC3)C2=O)[C@H](c2ccc(CO)cc2)N1Cc1ccccc1Cl | inactive |
| C#CC[C@H](c1nc2cc(Cl)ccc2c(=O)n1Nc1ccccc1)N(CCCN)C(=O)c1cccc(Cl)c1F | active |
| CC(C)Oc1cccc(CC(=O)N2CCC[C@](CC[N+]34CCC(c5ccccc5)(CC3)CC4)(c3ccc(Cl)c(Cl)c3)C2)c1 | inactive |
| C[C@@H]1CN([C@H](C)CO)C(=O)c2c(c3ccccc3n2C)-c2ccccc2CO[C@H]1CN(C)Cc1ccc(C(F)(F)F)cc1 | active |
| C[C@@H]1CN([C@@H](C)CO)C(=O)c2cc(NC(=O)Cn3cnnn3)ccc2O[C@@H]1CN(C)Cc1ccc(Oc2ccccc2)cc1 | inactive |
| COc1ccc([C@@H]([C@H](Cc2ccccc2)OC(C)=O)N2C[C@H](CC(=O)N(C)C)[C@@H]3C(=NO[C@H]3c3ccccc3)[C@@H]2Cc2ccccc2)cc1 | inactive |
| O=C(C[C@@H]1C[C@H]2c3cc(NC(=O)Cc4ccncc4)ccc3O[C@H]2[C@H](CO)O1)NCc1ccc2c(c1)OCO2 | inactive |
| C[C@@H]1CN([C@@H](C)CO)C(=O)c2cc(C#CCN(C)C)cnc2O[C@@H]1CN(C)S(C)(=O)=O | inactive |
| Cc1noc(C)c1S(=O)(=O)N(C)C[C@H]1Oc2ccc(NS(=O)(=O)c3ccc(F)cc3)cc2CC(=O)N([C@@H](C)CO)C[C@@H]1C | inactive |
| C[C@@H]1CCCCO[C@@H](CN(C)C(=O)Nc2ccc3c(c2)OCO3)[C@H](C)CN([C@H](C)CO)C(=O)c2cc(NC(=O)C3CCCCC3)ccc2O1 | inactive |
| C[C@H](CO)N1C[C@H](C)[C@@H](CN(C)C(=O)Nc2cccc3ccccc23)Oc2ccc(NS(=O)(=O)c3ccc(Cl)cc3)cc2CC1=O | inactive |
| Cc1c(CN2CCN(C(=O)[C@H](C)O)CC2)sc2c(N3CCOCC3)nc(-c3cnc(N)nc3)nc12 | active |
| O=C(CCCCC(=O)N/N=C/[C@H](O)[C@@H](O)[C@H](O)[C@H](O)CO)NO | inactive |
| Cn1nccc1C(=O)NCCN | inactive |
| Cc1cc(C(=O)Nc2cccc3c2O[C@@H](CN(C)C(=O)Nc2ccccc2)[C@H](C)CN([C@@H](C)CO)C3=O)n(C)n1 | inactive |
| C[C@H](CO)N1C[C@H](C)[C@H](CN(C)Cc2ccc(C(=O)O)cc2)OCCCC[C@H](C)Oc2ccc(NS(=O)(=O)c3ccc(Cl)cc3)cc2C1=O | inactive |
| C[C@H](CO)N1C[C@H](C)[C@H](CN(C)C(=O)NC2CCCCC2)OCCCC[C@H](C)Oc2ccc(NC(=O)c3ccncc3)cc2C1=O | inactive |
| COc1ccc2c3c(n(c2c1)C)[C@H](CO)N(C[C@]13CCN(CC1)C(=O)Nc1ccc(cc1F)F)C(=O)Nc1ccc(cc1)F | inactive |
